Data as given in ChEMBL document CHEMBL1961873, “Compounds: GSK PKIS; Assays: Nanosyn kinase panel” (2012).

Key:
[1] = target: Ribosomal protein S6 kinase alpha-6 (Homo sapiens) (UniProt Q9UK32); conditions: at 1 µM;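 also: each value is a mean inhibition of RSK4 from a GSK PKIS panel screen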
[2] = target: T1, Serine/threonine-protein kinase Sgk1 (Homo sapiens) (UniProt O00141); conditions: at 0.1 µM
T1 sequence (whole entry): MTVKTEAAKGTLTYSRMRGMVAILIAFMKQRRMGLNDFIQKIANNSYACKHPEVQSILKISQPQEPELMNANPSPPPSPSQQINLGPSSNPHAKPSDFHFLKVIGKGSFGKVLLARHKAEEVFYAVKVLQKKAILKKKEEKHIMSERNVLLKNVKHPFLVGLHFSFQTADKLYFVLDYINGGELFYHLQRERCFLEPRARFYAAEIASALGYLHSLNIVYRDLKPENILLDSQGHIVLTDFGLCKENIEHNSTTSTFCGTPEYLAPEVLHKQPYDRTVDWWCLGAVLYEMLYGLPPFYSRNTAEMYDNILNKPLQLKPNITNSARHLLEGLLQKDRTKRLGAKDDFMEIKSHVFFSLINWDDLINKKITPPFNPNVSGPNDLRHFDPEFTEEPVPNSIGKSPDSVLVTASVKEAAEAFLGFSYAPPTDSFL

[3] = target: T1, Serine/threonine-protein kinase Sgk1 (Homo sapiens); conditions: at 1 µM
[4] = target: T2, Serine/threonine-protein kinase Sgk2 (Homo sapiens) (UniProt Q9HBY8); conditions: at 0.1 µM
T2 sequence (whole entry): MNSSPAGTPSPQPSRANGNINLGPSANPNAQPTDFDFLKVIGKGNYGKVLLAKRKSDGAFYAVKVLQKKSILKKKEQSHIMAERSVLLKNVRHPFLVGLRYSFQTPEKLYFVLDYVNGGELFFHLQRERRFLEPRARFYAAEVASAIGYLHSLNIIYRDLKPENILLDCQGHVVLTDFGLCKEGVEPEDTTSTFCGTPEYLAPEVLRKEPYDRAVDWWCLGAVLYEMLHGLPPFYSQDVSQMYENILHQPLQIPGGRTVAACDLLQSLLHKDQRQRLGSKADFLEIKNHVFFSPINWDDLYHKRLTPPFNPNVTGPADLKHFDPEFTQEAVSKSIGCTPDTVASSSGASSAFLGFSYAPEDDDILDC

[5] = target: T2, Serine/threonine-protein kinase Sgk2 (Homo sapiens); conditions: at 1 µM
[6] = target: T3, Serine/threonine-protein kinase Sgk3 (Homo sapiens) (UniProt Q96BR1); conditions: at 0.1 µM
T3 sequence (whole entry): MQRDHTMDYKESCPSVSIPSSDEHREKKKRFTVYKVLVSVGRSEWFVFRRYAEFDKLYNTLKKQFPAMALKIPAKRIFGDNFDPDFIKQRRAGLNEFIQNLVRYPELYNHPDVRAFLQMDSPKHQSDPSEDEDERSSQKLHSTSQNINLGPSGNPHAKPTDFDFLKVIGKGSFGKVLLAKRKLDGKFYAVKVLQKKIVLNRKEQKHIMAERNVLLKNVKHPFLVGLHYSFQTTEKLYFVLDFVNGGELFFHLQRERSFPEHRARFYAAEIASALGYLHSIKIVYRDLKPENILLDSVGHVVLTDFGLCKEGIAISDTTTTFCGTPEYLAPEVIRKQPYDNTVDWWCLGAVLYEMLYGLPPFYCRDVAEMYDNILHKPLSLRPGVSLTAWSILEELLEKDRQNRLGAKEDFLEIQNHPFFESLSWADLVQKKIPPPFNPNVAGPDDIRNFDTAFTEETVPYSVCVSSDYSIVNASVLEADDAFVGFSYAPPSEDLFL

[7] = target: T3, Serine/threonine-protein kinase Sgk3 (Homo sapiens); conditions: at 1 µM
[8] = target: 5'-AMP-activated protein kinase catalytic subunit alpha-1 (Homo sapiens) (UniProt Q13131); conditions: at 0.1 µM
[9] = target: 5'-AMP-activated protein kinase catalytic subunit alpha-1 (Homo sapiens) (UniProt Q13131); conditions: at 1 µM
[10] = target: 5'-AMP-activated protein kinase catalytic subunit alpha-2 (Homo sapiens) (UniProt P54646); conditions: at 0.1 µM
[11] = target: 5'-AMP-activated protein kinase catalytic subunit alpha-2 (Homo sapiens) (UniProt P54646); conditions: at 1 µM
[12] = target: T4, NUAK family SNF1-like kinase 1 (Homo sapiens) (UniProt O60285); conditions: at 0.1 µM
T4 sequence (whole entry): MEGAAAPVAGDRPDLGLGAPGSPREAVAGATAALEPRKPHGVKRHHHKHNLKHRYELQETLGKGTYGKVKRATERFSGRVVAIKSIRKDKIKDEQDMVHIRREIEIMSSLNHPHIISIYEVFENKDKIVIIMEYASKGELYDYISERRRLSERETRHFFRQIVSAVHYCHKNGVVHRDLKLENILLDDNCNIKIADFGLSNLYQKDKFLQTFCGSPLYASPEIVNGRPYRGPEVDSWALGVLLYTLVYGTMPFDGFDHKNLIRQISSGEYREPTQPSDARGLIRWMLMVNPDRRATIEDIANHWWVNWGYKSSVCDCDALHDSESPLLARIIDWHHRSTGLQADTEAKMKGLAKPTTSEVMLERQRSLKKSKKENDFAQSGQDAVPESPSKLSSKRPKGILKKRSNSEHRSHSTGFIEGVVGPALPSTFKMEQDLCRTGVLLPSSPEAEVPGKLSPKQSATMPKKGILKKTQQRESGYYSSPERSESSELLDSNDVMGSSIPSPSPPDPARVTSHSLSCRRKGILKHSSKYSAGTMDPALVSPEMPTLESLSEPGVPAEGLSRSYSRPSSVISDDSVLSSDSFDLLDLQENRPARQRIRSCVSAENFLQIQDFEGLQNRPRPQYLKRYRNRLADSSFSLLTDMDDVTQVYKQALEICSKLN

[13] = target: T4, NUAK family SNF1-like kinase 1 (Homo sapiens); conditions: at 1 µM
[14] = target: T5, Serine/threonine-protein kinase BRSK1 (Homo sapiens) (UniProt Q8TDC3); conditions: at 0.1 µM
T5 sequence (whole entry): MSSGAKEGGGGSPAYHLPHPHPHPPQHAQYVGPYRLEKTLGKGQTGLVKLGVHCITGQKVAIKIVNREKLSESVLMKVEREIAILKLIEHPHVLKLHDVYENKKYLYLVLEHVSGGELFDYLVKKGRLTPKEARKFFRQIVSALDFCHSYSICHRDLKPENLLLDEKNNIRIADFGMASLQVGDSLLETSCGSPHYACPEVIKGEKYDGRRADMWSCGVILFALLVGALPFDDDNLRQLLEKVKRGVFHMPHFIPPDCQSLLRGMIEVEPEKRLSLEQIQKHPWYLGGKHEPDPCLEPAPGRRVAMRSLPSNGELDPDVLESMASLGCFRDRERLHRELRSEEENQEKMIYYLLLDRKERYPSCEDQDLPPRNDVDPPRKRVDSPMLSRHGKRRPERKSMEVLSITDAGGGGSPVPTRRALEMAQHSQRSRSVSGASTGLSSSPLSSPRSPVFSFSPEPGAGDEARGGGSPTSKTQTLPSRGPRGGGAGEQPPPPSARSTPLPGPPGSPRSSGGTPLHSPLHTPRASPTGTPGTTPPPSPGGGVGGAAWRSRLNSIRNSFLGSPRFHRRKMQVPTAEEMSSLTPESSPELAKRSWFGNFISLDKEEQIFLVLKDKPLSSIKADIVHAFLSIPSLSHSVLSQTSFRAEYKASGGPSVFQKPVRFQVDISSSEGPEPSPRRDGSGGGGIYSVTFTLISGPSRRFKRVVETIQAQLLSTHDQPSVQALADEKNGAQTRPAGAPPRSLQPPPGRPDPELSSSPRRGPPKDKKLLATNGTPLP

[15] = target: T5, Serine/threonine-protein kinase BRSK1 (Homo sapiens); conditions: at 1 µM
[16] = target: T6, Serine/threonine-protein kinase BRSK2 (Homo sapiens) (UniProt Q8IWQ3); conditions: at 0.1 µM
T6 sequence (whole entry): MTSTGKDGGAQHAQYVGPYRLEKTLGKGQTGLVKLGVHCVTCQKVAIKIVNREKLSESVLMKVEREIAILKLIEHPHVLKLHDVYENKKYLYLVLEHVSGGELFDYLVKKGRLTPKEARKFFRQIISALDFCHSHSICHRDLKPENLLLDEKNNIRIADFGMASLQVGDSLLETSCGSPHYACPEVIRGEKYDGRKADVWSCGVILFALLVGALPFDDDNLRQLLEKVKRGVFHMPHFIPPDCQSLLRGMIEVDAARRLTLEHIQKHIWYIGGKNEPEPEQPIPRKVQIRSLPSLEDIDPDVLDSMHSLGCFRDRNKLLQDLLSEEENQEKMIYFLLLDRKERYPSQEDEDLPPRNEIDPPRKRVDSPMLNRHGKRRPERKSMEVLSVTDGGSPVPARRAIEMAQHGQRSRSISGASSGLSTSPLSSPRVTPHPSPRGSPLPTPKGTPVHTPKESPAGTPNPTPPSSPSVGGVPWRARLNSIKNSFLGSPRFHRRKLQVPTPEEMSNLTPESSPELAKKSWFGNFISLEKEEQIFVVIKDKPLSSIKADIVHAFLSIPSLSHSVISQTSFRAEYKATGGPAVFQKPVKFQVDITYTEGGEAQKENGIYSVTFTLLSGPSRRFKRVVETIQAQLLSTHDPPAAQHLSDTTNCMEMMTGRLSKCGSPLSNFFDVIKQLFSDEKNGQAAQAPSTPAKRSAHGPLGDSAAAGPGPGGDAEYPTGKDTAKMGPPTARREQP

[17] = target: T6, Serine/threonine-protein kinase BRSK2 (Homo sapiens); conditions: at 1 µM
[18] = target: Calcium/calmodulin-dependent protein kinase type 1D (Homo sapiens) (UniProt Q8IU85); conditions: at 0.1 µM
[19] = target: Calcium/calmodulin-dependent protein kinase type 1D (Homo sapiens) (UniProt Q8IU85); conditions: at 1 µM
[20] = target: Calcium/calmodulin-dependent protein kinase type II subunit alpha (Homo sapiens) (UniProt Q9UQM7); conditions: at 0.1 µM;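 also: reported values are averages (mean inhibition of CAMK2A)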
Chain of Calcium/calmodulin-dependent protein kinase type II subunit alpha (Homo sapiens) (Q9UQM7 whole entry): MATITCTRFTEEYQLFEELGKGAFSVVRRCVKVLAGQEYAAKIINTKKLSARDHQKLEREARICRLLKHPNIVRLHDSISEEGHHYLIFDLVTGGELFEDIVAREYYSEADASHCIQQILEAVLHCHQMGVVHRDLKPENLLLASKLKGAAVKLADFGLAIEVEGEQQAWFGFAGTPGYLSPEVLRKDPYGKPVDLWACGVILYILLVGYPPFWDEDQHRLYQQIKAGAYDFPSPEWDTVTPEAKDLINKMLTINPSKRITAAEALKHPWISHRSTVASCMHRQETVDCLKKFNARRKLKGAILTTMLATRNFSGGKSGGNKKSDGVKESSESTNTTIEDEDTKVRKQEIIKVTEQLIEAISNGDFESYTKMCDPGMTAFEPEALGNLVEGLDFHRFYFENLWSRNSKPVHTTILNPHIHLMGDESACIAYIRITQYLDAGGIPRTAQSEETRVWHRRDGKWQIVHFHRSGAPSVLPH

Chain of Calcium/calmodulin-dependent protein kinase type 1D (Homo sapiens) (Q8IU85 whole entry, looked up): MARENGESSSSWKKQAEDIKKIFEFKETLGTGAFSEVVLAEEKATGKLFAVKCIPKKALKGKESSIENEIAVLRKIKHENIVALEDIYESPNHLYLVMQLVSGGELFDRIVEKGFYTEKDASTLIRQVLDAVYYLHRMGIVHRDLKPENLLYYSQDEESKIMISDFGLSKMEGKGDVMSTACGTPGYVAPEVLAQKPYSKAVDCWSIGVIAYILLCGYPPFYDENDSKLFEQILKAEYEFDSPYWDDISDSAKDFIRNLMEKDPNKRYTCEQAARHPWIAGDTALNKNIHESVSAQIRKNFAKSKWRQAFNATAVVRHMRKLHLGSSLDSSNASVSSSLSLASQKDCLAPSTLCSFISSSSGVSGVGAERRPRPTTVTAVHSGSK
Chain of Ribosomal protein S6 kinase alpha-6 (Homo sapiens) (Q9UK32 whole entry): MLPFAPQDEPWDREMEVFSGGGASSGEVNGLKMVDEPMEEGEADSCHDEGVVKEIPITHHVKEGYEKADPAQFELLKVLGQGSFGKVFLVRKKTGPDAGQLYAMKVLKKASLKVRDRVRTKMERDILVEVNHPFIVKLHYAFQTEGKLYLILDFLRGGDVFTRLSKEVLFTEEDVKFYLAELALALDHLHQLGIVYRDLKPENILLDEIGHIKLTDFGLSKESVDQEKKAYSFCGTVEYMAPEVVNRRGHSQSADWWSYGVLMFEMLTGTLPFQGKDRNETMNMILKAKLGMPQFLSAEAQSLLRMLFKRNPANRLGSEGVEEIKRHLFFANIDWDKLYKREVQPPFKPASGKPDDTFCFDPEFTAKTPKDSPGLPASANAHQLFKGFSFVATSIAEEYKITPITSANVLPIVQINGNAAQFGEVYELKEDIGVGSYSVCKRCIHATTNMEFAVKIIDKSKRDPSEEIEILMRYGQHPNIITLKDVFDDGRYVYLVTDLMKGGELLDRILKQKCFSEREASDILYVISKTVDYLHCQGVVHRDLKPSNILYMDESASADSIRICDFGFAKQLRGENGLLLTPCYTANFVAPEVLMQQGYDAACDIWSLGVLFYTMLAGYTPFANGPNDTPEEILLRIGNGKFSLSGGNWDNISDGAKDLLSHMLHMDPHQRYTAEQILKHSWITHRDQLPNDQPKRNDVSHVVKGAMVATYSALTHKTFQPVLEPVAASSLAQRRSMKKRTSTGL
Chain of 5'-AMP-activated protein kinase catalytic subunit alpha-2 (Homo sapiens) (P54646 whole entry, looked up): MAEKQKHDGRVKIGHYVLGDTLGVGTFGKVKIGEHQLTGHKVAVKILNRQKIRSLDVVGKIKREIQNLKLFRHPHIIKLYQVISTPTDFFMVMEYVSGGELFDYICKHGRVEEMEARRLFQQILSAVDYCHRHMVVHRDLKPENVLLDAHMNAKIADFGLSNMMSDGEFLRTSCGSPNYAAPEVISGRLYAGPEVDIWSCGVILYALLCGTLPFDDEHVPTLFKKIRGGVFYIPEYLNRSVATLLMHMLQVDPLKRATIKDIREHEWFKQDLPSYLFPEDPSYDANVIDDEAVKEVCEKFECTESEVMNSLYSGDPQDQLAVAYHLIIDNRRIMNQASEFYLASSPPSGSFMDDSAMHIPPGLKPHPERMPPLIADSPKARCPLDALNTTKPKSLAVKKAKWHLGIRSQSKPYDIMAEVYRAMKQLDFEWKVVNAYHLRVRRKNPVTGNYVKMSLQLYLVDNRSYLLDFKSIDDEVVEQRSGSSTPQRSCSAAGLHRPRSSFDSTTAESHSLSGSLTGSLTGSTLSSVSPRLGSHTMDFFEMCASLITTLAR
Chain of 5'-AMP-activated protein kinase catalytic subunit alpha-1 (Homo sapiens) (Q13131 whole entry, looked up): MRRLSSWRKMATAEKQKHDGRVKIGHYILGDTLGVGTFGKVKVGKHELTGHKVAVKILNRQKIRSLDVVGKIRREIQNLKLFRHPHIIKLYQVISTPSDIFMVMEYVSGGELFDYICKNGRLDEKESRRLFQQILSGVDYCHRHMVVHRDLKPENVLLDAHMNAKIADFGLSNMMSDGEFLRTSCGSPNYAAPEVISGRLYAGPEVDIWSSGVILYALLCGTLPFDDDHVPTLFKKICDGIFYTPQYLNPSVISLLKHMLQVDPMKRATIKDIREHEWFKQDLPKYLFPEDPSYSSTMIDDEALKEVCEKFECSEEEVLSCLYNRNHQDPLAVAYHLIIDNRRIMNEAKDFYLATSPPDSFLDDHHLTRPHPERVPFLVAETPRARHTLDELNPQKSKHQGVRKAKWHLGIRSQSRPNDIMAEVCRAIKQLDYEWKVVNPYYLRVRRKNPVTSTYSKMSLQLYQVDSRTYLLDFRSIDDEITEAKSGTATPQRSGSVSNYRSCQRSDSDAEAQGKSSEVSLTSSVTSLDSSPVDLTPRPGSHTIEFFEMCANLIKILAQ

SMILES	inhibition [1] [%]	inhibition [2] [%]	inhibition [3] [%]	inhibition [4] [%]	inhibition [5] [%]	inhibition [6] [%]	inhibition [7] [%]	inhibition [8] [%]	inhibition [9] [%]	inhibition [10] [%]	inhibition [11] [%]	inhibition [12] [%]	inhibition [13] [%]	inhibition [14] [%]	inhibition [15] [%]	inhibition [16] [%]	inhibition [17] [%]	inhibition [18] [%]	inhibition [19] [%]	inhibition [20] [%]
CCOc1ccc2c(-c3ccnc(Nc4cccc(C(F)(F)F)c4)n3)cnn2n1	-0.99	1.25	0.13	2.25	0.87	0.95	2.4	2.48	2.09	0.22	2.74	2.71	7.44	1.14	4.56	3.01	2.66	1	1.1	0.19
N#Cc1c(NC(=O)c2ccc(F)cc2)sc2c1CCCC2	0.81	0.29	2.65	-3.36	0.76	-0.34	1.54	1.88	1.54	0.31	2.24	-1.13	2.02	1.51	1.17	0.78	2.38	0.76	0.45	0.66
Nc1ncc(-c2cccc(S(N)(=O)=O)c2)c2scc(-c3ccc(F)c(Cl)c3)c12	3.24	2.77	2.35	-0.69	4.55	3.54	0.56	3.66	4.69	0.92	4.34	0.82	2.44	1.61	5.62	3.28	6.56	1.24	0.88	3.36
CS(=O)(=O)CCNCc1coc(-c2ccc3ncnc(Nc4ccc(OCc5ccccc5)cc4)c3c2)c1	2.32	2.57	2.35	-0.69	1.93	-0.71	1.87	2.75	2.96	3.81	4.29	2.46	3.61	1.86	-1.55	1.32	3.39	0.92	2.2	2.93
CS(=O)(=O)CCNCc1ccc(-c2ccc3ncnc(Nc4ccc(OCc5ccccc5)c(C(F)(F)F)c4)c3c2)o1	0.75	3.38	3.03	1.55	1.26	2.51	4.06	3.06	2.92	-6.64	3.87	-0.55	-0.02	0.14	4.02	3.18	4.31	0.11	4.44	2.86
CC(=O)NCc1cccc(C#Cc2cncnc2Nc2ccc(OCc3cccc(F)c3)c(Cl)c2)c1	1.01	0.94	0.99	4.36	-2.04	-1.07	1.92	1.28	3.03	2.22	3.37	3.47	1.8	1.85	3.55	1.29	5.12	0.67	2.08	24.7
